PubChem BioAssay (NCI)
The panel holds about 83,000 compounds, 20% with a hit somewhere; the sample as a whole holds those more often.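 Compound tested at a single concentration for 48 hours in 96-well plates; a percent growth value below 10 was scored as active.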 Values without a mark were called inactive. Calls of active or inactive are those of the source.

Tests used:
Test in all cases: NCI-60 one-dose screen, 48 h (100 = growth as untreated, 0 = no growth, -100 = all killed)
Conditions in all cases: 10 µM unless noted
HCT-15 colon = system: HCT-15 colon
HT29 colon = system: HT29 colon
SNB-75 CNS = system: SNB-75 CNS
SNB-19 CNS = system: SNB-19 CNS
U251 CNS = system: U251 CNS
PC-3 prostate = system: PC-3 prostate
SK-MEL-5 melanoma = system: SK-MEL-5 melanoma
UACC-62 melanoma = system: UACC-62 melanoma
SK-MEL-28 melanoma = system: SK-MEL-28 melanoma

SMILES	growth (HCT-15 colon)	growth (HT29 colon)	growth (SNB-75 CNS)	growth (SNB-19 CNS)	growth (U251 CNS)	growth (PC-3 prostate)	growth (SK-MEL-5 melanoma)	growth (UACC-62 melanoma)	growth (SK-MEL-28 melanoma)
Cc1csc(Nc2nc(-c3ccc(Cl)cc3)nc(C(Cl)(Cl)Cl)n2)n1	84.1%	63.1%	89.4%	72.9%	72.8%	74.1%	93.1%	83.2%	92%
O=C1NC(=Nc2ccc(S(=O)(=O)Nc3nccs3)cc2)S/C1=C\c1coc2ccccc2c1=O	104%	97.6%	55.9%	98.5%	102%	95%	103%	99.5%	111%
COc1ccc2c(c1)c(-c1nc(-c3c[nH]c4ncccc34)cs1)cn2C	51.6%	55.6%	76.1%	92.7%	75.3%	61.1%	79.4%	67.6%	87.9%
CC1(C)[C@@H](O)CC[C@]2(C)[C@H]3CC[C@@H]4[C@H]5[C@H](C(=O)/C=C/c6ccc(C(F)(F)F)cc6)CC[C@]5(CO)CC[C@@]4(C)[C@]3(C)CC[C@@H]12	34.4%	36.1%	60%	61.1%	53.6%	43.9%	13.1%	36.5%	54.6%
Cc1ccc2[nH]cc(-c3nc(-c4cn(C)c5ncccc45)cs3)c2c1	83%	74.6%	85%	109%	94.8%	57%	76.9%	79.3%	90.6%
O=[N+]([O-])c1ccc(/C=N\Nc2ccccc2)cc1	65.5%	96.8%	81.8%	104%	72%	69%	98.1%	3.85% (active)	97.5%
Cc1cc2nc3c4cc(N)ccc4n(CCN(C)C)c3nc2cc1C	-24% (active)	14.3%	20.1%	13.2%	16.2%	21.8%	21.8%	6.43% (active)	13.3%
Cc1ccsc1-c1ccc2c(c1)COC2(CCCN(C)C)c1ccc(F)cc1 (configuration not stated)	29%	17%	34.9%	67.9%	21%	45.6%	0.45% (active)	44.9%	42.5%
COc1ccc(/C=C/C(=O)c2ccc([N+](=O)[O-])cc2)cc1	104%	95.3%	104%	96.9%	97.5%	92%	105%	88%	112%
C#CCn1c2c(c3ccccc31)C[C@]1(C)[C@H]3CC[C@@H]4[C@@H]5C(=CCC[C@H]5C(=C)C)CC[C@@]4(C)[C@]3(C)CC[C@H]1C2(C)C	104%	104%	90.3%	100%	106%	97.3%	100%	95.2%	106%
CN(C)c1cccc2[nH]c(-c3[nH]ncc3Nc3ccnc(N)n3)nc12	-17.1% (active)	0.0531% (active)	-68.7% (active)	-3.76% (active)	-50.1% (active)	5.95% (active)	-98.9% (active)	-85.1% (active)	-57.3% (active)
Cc1csc(-c2ccc3c(c2)COC3(CCCN(C)C)c2ccc(F)cc2)c1 (configuration not stated)	14.4%	-39.6% (active)	32%	74.8%	-45.1% (active)	28%	73.6%	-73.6% (active)	37.5%
N#CC1C(=N)Cc2ccccc2-c2ccccc21 (configuration not stated)	37.9%	12.4%	54.3%	64.1%	37.7%	62.1%	40.7%	39.1%	58.3%
CCSc1ncnc2c1ncn2C1OC(CO)C(O)C1O (configuration not stated)	30.9%	19.1%	57%	34.1%	54.5%	16.8%	32.6%	50.7%	83.1%
C=C(C)[C@@H]1CC[C@]2(C(=O)NNC(=O)c3cccnc3)CC[C@]3(C)[C@H](CC[C@@H]4[C@@]5(C)CCCNC(C)(C)[C@@H]5CC[C@]43C)[C@@H]12	62.4%	11.3%	80%	91.2%	64.6%	50.3%	74.4%	91%	90%
Cn1cc(-c2nc(-c3cn(C)c4ncccc34)cs2)c2cc(F)ccc21	21.3%	8.87% (active)	29.1%	46.4%	31.8%	47.1%	24.7%	41.7%	50.9%
COC(=O)[C@]12CC[C@@H](C(C)=O)[C@@H]1[C@H]1CC[C@@H]3[C@@]4(C)C/C(=C/c5cccnc5)C(=O)C(C)(C)[C@@H]4CC[C@@]3(C)[C@]1(C)CC2	23.2%	16.5%	110%	67.7%	56.6%	24.4%	39.8%	34.5%	31.5%
N=C(N)N=Nc1ccc(O)cc1	45.9% [100 µM]	31.9% [100 µM]	56.3% [100 µM]	56.8% [100 µM]	40.5% [100 µM]	38.1% [100 µM]	85.9% [100 µM]	86.6% [100 µM]	104% [100 µM]
COC(=O)C(Cc1ccccc1)n1cc(COc2nc(Cl)nc(Nc3ccc(Cl)cc3)n2)nn1 (configuration not stated)	91%	95.5%	104%	98.2%	94.1%	101%	103%	93.1%	107%
C=C(C)[C@@H]1CC[C@]2(CN)CC[C@]3(C)[C@H](CC[C@@H]4[C@@]5(C)CCC(=O)NC(C)(C)[C@@H]5CC[C@]43C)[C@@H]12	38.7%	11.5%	85.5%	78.4%	53.4%	37.4%	61.6%	82.5%	89.2%
COc1cc(-c2c(C#N)c(-c3cccs3)nc3c2c(-c2ccccc2)nn3-c2ccccc2)ccc1O	73.5%	74.8%	79.8%	98.9%	78.3%	66%	94.9%	83.5%	96.1%
N#C/C(=C\c1ccc(-c2ccc(Br)cc2)o1)c1nc(-c2ccco2)cs1	80.1%	99.5%	78.9%	92.7%	93.9%	91.5%	85%	81%	100%
O=C1C(=O)N(CCCCn2cc(-c3ccccc3)nn2)c2ccccc21	105%	112%	95%	99.7%	107%	94.3%	100%	95.7%	113%
CCOc1ccc(NC(=O)c2ccccc2-c2ccccc2C(=O)O)cc1	106%	107%	91.3%	98.8%	112%	101%	106%	99.2%	109%
Brc1ccc2[nH]cc(-c3nc(-c4c[nH]c5ncccc45)cs3)c2c1	-32.3% (active)	9.69% (active)	37.3%	68.8%	27.7%	38.1%	54.7%	41.9%	71.6%
COc1ccc(/C=C(\C#N)c2cc3ccccc3n2C(C)=O)cc1	41%	68.8%	74%	87.2%	87.1%	84.6%	92.2%	74.1%	87.2%
COc1cccc(NC(=O)c2sc3nc4c(cc3c2N)C(=O)CCC4)c1	15.7%	4.77% (active)	-0.688% (active)	41.6%	14.3%	10.5%	3.83% (active)	34.5%	62.9%
N#C/C(=C\c1ccc(-c2cccc(C(F)(F)F)c2)o1)c1nc(-c2ccco2)cs1	71.7%	99.8%	82.2%	93.8%	96.4%	90%	88.1%	78.1%	97.7%
